PI5P4Ka inh = inhibitors of human PI5P4K alpha; P48426; PI5P4Kalpha enzyme, ADP-Glo luminescence, 60 min; active compounds read low; max response, %; hit rate 1.2% among 330,000; AID 652105; active = max response of -50% or lower; inconclusive = between -30% and -50%; inactive = -30% or higher; note: value at the top dose of about 77 µM; % is set by controls: 0 for no effect and ±100 for the full control effect
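qHTS, 1536-well: enzyme/substrate mix, compound by pin tool, 5 microM ATP final; RT 60 min; ADP-Glo reagents 1 (45 min) then 2 (30 min); luminescence.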
G9a block = inhibitors of human histone lysine methyltransferase G9a; Potency, µM (highest dose often 102 µM), inactives show at the highest dose activity, negative = inhibition, most hits filed as inhibitors; Q96KQ7; hit rate 8.8% among 350,000; G9a H3K9 monomethylation, AlphaScreen, 2 h; note: potency is the fitted concentration of half-maximal effect; % is set by controls: 0 for no effect and ±100 for the full control effect; nearly all actives have a fitted effect of over 75% in size
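Quantitative HTS format: methyltransferase activity on a biotin-tagged H3K9 peptide is measured by AlphaScreen, using a rabbit anti-monomethyl-H3K9 antibody with streptavidin donor and anti-IgG acceptor beads. Final levels are 20 nM enzyme, 500 nM peptide, 20 uM SAM; 2 h RT.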
HP1b binding inh = blocks HP1-beta chromodomain binding to methylated histone tails. AlphaScreen HP1-beta / biotin-H3K9me3 peptide binding. Potency, µM (titrated, usually from 114 µM), for inactives: top-dose activity change, negative = inhibition, most hits filed as inhibitors. hit rate 0.56% among 390,000. AID 540317; note: potency is the fitted concentration of half-maximal effect; nearly all actives have a fitted effect of over 70% in size
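Compound inhibition of the preformed complex between 50 nM HP1-beta and 50 nM biotinylated H3K9me3 peptide was read by AlphaScreen. Buffer was PBS pH 7.4 with 0.01% Tween-20. Incubations ran 30 min at room temperature, with 10 ug/mL donor/acceptor beads.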
PLK1 PBD inh = PLK1 (human) polo-box domain binding inhibition | P53350 | Plk1 PBD binding of FITC phosphopeptide, fluorescence polarization | Potency, µM, for inactives: max response, negative = inhibition, most hits filed as inhibitors | hit rate 2.8% among 360,000 | AID 720504; note: potency is the fitted concentration of half-maximal effect; series mostly up to about 57 µM; % is set by controls: 0 for no effect and ±100 for the full control effect; nearly all actives have a fitted effect of over 65% in size
JMJD2A Tudor inh = inhibitors of human JMJD2A Tudor domain. O75164. AlphaScreen JMJD2A-Tudor / H3K4me3 peptide binding. Potency, µM (series often up to 114 µM), without a hit: at the top dose activity change, negative = inhibition, hits mostly inhibitors. hit rate 4.4% among 390,000; note: potency is the fitted concentration of half-maximal effect; % is set by controls: 0 for no effect and ±100 for the full control effect; nearly all actives have a fitted effect of over 50% in size
BAZ2B inh = inhibitors of human BAZ2B bromodomain | hit rate 4.4% among 360,000 | AlphaScreen BAZ2B-H3K14Ac peptide displacement | Q9UIF8 | Potency, µM (doses to about 114 µM), inactives show at the highest dose activity change, negative = inhibition, hits mostly inhibitors; note: potency is the fitted concentration of half-maximal effect; % is set by controls: 0 for no effect and ±100 for the full control effect; nearly all actives have a fitted effect of over 60% in size
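Multi-concentration screen (max 110 uM) measuring displacement of acetylated histone H3 peptide from BAZ2B by AlphaScreen, using 50 nM protein, 50 nM peptide and 10 ug/mL streptavidin donor plus Ni-chelate acceptor beads.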
* = called active by the depositor; ? = inconclusive; . = no result shown; [ ] = another dose, or the depositor's remark. Compounds with a hit are over-represented: about 12% of the library has one in this group of screens. Unless noted, calls come from the whole dose curve; as a rule, active = well fitted curve in the direction sought with a large enough effect; inconclusive = small, poorly fitted or top-dose-only effect, or another doubt; inactive = no such curve, though single readings can be large; an effect the other way counts as inactive or inconclusive.

SMILES	PI5P4Ka inh	G9a block	HP1b binding inh	PLK1 PBD inh	JMJD2A Tudor inh	BAZ2B inh
O=c1[nH]c(=O)c2ccccc2o1	2	?	33%[57 µM]	-18%	7%	.
CCOc1ccccc1CNCCc1ccc2c(c1)OCO2	0	13%	21%	-23%	-11%	3%
COc1ccc(O)c(CN2CCCC(C(=O)c3sccc3C)C2)c1 (stereo unspecified)	-11	50µM*	-22%	-11%	-28%[57.1 µM]	?
Cc1ccc(-n2c(O)c(/C=C3/C(c4ccccc4)=Nc4ccccc43)c(=O)[nH]c2=O)cc1	-16	35µM*	-31%	8.4µM*	?	?
CC(C)C1C(=O)N2CCC[C@H]2[C@]2(O)O[C@](NC(=O)[C@@H]3C=C4c5cccc6[nH]cc(c56)C[C@H]4N(C)C3)(C(C)C)C(=O)N12 (stereo partly specified)	.	-33%[59 µM]	.	.	.	.
Cc1cc(C=C2C(=O)NC(=S)NC2=O)c(C)n1-c1ccc2c(c1)OCO2	-72*	11µM*	2%	2.7µM*	?	?
CN(C)[C@H]1C(=O)C(C(N)=O)=C(O)[C@]2(O)C(=O)C3=C(O)c4c(O)cccc4[C@@](C)(O)[C@H]3C[C@@H]12	.	1%[21.5 µM]	.	.	.	.
O=C1OC(c2cc(I)c(O)c(I)c2)(c2cc(I)c(O)c(I)c2)c2ccccc21	.	7.1µM*	.	.	.	.
COc1ccccc1N1C(=O)CC(=O)NC1=O	-2	-4%	0%[57 µM]	-13%	-14%	50µM*
C=CCc1cc(C=C2C(=O)N(C)C(=O)N(C)C2=O)cc(OCC)c1OCc1ccccc1	-55*	3%	290%	7.5µM*	?	3%
CCCCn1c(=O)c(C(=O)Nc2ccccc2N)c(O)c2ccccc21	-8	.	46%	-5%	2%	50µM*
CCOC(=O)C1(CCc2ccccc2)CCN(Cc2ccc(NC(C)=O)cc2)CC1	4	-11%	21%	-13%	-15%	-2%
CN(C)[C@@H]1C(=O)C(C(N)=O)=C(O)[C@@]2(O)C(=O)C3=C(O)c4c(O)ccc(Cl)c4[C@@](C)(O)C3C[C@@H]12 (stereo partly specified)	?	50µM*	31%	-14%	11µM*	45µM*
C/C=C(\C)C(=O)OC1C(C)=C2C(C1OC(=O)CCCCC)C(C)(OC(C)=O)CC(OC(=O)CCC)C1(O)C2OC(=O)C1(C)O (stereo unspecified)	.	?	.	.	.	56µM*
COc1cc(C2(C#N)CCN(C)CC2)cc(OC)c1OC	3	.	26%[57 µM]	3%	-5%	.
CN1CCc2nc3sc(C#N)c(N)c3c(-c3cccs3)c2C1	.	?	5%	-24%	-28%	?
Clc1ccccc1CN1CCN(c2ccccc2Cl)CC1	.	13µM*	?	-10%	5.6µM*	35µM*
O=C1CC2OCC=C3CN4CCC56c7ccccc7N1C5[C@H]2[C@H]3C[C@H]46 (stereo partly specified) (tested in a mixture with another compound)	.	-34%[12.7 µM]	.	.	.	.
CCc1ccccc1N1C(=O)CC(=O)NC1=O	0	-19%[59 µM]	22%	-18%	-12%	-13%
CN(C)[C@@H]1C(=O)C(C(N)=O)=C(O)[C@]2(O)C(=O)C3=C(O)c4c(O)cccc4[C@@](C)(O)[C@H]3[C@H](O)[C@@H]12	.	5µM*	.	.	.	.
CN1CCN(c2ccc(N)cc2)CC1	-2	13µM*	-11%	-1%	?	?
CC(Cc1cccc(C(F)(F)F)c1)NCCCc1ccccc1 (stereo unspecified)	.	16%[59 µM]	.	.	.	.
CCCN1CCC[C@@H]2Cc3n[nH]cc3C[C@H]21	.	22%[12.7 µM]	.	.	.	.
CCC(C)C1NC(=O)C(C(C)=O)=C1O (stereo unspecified)	-9	14%[12.7 µM]	44%	0%	-23%	50µM*
CCc1ccc(NC(=O)CN2C(=O)C3(SCC(=O)N3c3ccc(F)c(F)c3)c3ccccc32)cc1 (stereo unspecified)	.	?	16%	.	-31%	4%[57.1 µM]
SMILES	PI5P4Ka inh	G9a block	HP1b binding inh	PLK1 PBD inh	JMJD2A Tudor inh	BAZ2B inh
Cc1ccc(Cl)cc1Nc1nn2c(=O)c3ccc(C(=O)NCc4cccs4)cc3nc2s1	.	-14%[59 µM]	19%	.	?	?
NC1CCCCC1N=Cc1c(O)n(CCc2ccc(F)cc2)c(=O)[nH]c1=O (stereo unspecified)	0	1µM*	25%	-1%	-20%	45µM*
CCOc1ccc(N2C(=O)NC(=O)/C(=C/c3cnc(SC)nc3)C2=O)cc1	-30	8.9µM*	-38%	11µM*	?	?
C=C(C)[C@H]1[C@H]2OC(=O)[C@@H]1[C@]1(O)C[C@H]3O[C@]34C(=O)O[C@H]2[C@@]14C	.	20%[21.5 µM]	.	.	.	.
Cc1ccc(C(=O)C2C(c3ccc(-c4ccccc4[N+](=O)[O-])o3)NC(=O)NC2(O)C(F)(F)F)cc1 (stereo unspecified)	6	.	?	?	-3%[11.4 µM]	.
COc1ccc(Cl)cc1NC(=O)CCn1c(=O)oc2ccccc21	7	50%	32%[57 µM]	?	10%	-1%
Cc1cc(N(CCCl)CCCl)ccc1/C=N/N=C(\N)c1cnccn1	10	.	?	-5%	14µM*	.
NCCCCN=C(N)N	.	29%[12.7 µM]	.	.	.	.
COc1cc(C(=O)NC(=S)N2C[C@H]3C[C@H](C2)c2cccc(=O)n2C3)cc(OC)c1OC	10	25µM*	19%	-8%	-9%	?
COc1ccc(/C=C/c2nc3ccccc3c(=O)n2-c2ccc(C)cc2)cc1O	.	6%[59 µM]	9%	.	-11%	-13%
COc1ccccc1CN1CC[C@@]2(CCCN(C(=O)Oc3ccccc3)C2)C1	.	6%[12.7 µM]	.	.	.	.
Cc1cccc(C)c1Oc1nc(-c2ccccc2)ncc1S(=O)(=O)c1ccccc1	3	0%	45%	-4%	6%	14%
Fc1cccc(CNCCc2c[nH]c3ccccc23)c1	2	.	26%	-1%	-15%	?
Cn1c(O)c(/C=C/C=Nc2ccccc2)c(=O)n(C)c1=S	-30	45µM*	24%	14%	-14%	-1%

Compound activity (PubChem BioAssay)
